Source: PubChem BioAssay (National Center for Advancing Translational Sciences (NCATS))
Hits are enriched below; roughly 15% of the tested compounds scored in any of these assays.
ELG1 repair inh – inhibitors of ELG1-dependent DNA repair in HEK293T cells; HEK293T ELG1-luciferase reporter, luminescence, 16 h; DNA damage induced by 5-fluorouridine; Potency, µM (series often up to 46.1 µM), for inactives: at the top dose activity change, negative = inhibition, actives largely listed as inhibitors; 330,000 tested, 2.3% active; AID 504467; further: nearly all actives have a fitted effect of over 55% in size
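Overnight (16 hr) co-exposure of 2,000 cells/well to 5-fluorouridine and compound at 37 °C preceded detection. Luciferase was quantified via ONE-Glo luminescence; loss of signal denotes inhibition.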
ALOX12 inh – ALOX12 (human) lipoxygenase inhibition. Potency, µM (series often up to 108 µM), inactives show at the top dose activity change, negative = inhibition, actives largely listed as inhibitors. P18054. AID 1671190. purified 12hLO, xylenol orange hydroperoxide absorbance. 580,000 tested, 1.1% active
Target sequence (P18054 whole entry, looked up): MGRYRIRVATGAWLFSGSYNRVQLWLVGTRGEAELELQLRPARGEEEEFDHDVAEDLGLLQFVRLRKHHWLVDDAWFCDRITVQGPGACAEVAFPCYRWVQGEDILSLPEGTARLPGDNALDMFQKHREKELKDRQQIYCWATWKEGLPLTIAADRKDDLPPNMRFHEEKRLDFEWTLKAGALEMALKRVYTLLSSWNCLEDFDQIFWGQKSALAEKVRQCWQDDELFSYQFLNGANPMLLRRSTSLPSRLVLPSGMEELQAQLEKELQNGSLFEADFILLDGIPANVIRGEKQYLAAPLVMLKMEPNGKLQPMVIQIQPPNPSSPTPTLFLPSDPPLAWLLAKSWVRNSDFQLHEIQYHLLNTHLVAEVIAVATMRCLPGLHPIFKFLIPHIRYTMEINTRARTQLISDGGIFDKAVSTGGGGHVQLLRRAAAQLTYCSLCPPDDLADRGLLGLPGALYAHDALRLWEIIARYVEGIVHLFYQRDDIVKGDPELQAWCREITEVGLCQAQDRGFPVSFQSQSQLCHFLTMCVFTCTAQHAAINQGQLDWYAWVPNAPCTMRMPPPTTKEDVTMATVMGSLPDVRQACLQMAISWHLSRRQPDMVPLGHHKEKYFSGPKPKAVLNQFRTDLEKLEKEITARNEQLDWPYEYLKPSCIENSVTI
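Purified human 12hLO (150 nM final) in 25 mM Hepes, 0.01% Triton X-100, pH 7.0 was preincubated 15 min at room temperature with compound. Then 40 uM arachidonic acid was added, 30 min. Hydroperoxide was read by Fe-XO absorbance ratio 573/405 nm.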
RORg inh – inhibitors of mouse ROR gamma transcriptional activity. P51450. Drosophila S2 Gal4-RORgamma UAS-luciferase reporter, 20 h. 310,000 tested, 5.4% active. Potency, µM (series often up to 53.6 µM), inactives show top-dose activity change, negative = inhibition, actives largely listed as inhibitors; further: nearly all actives have a fitted effect of over 60% in size
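Luminescence from a UAS-regulated Photinus luciferase reporter in stably transfected Drosophila Schneider cells is measured; decreased signal marks ROR gamma inhibition. Fusion expression is induced by 700 uM copper sulfate for 20 hr.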
Gal4-VP16 FLuc – counter-screen for ROR gamma inhibitors: Gal4-VP16 reporter; Potency, µM (highest dose often 53.6 µM), inactives show top-dose activity, negative = inhibition, usual class: inhibitors; AID 2546; 310,000 tested, 3.5% active; Drosophila S2 Gal4-VP16 UAS-luciferase, luminescence, 20 h;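 further: Gal4-VP16 expression switched on by copper sulfate through the metallothionein promoter; nearly all actives have a fitted effect of over 50% in size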
TDP1 cell CPT – growth inhibition of DT40 Tdp1-/-;hTDP1 cells with camptothecin (screen for TDP1 inhibitors). 420,000 tested, 12% active. AID 686979. Potency, µM (doses to about 46.2 µM), inactives show at the highest dose activity change, negative = growth inhibition, most hits filed as inhibitors. chicken DT40 Tdp1-/-;hTDP1 cells + 20 nM CPT, ATP luminescence, 48 h; further: nearly all actives have a fitted effect of over 55% in size
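Chicken DT40 Tdp1-/- cells stably complemented with human TDP1 were seeded at 400 cells/well in medium containing 20 nM camptothecin, exposed to pin-transferred compounds, and grown at 37 °C for at least 48 hr. Viability was read as ATP luminescence.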
TDP1 cell noCPT – qHTS for Inhibitors of human tyrosyl-DNA phosphodiesterase 1 (TDP1): qHTS in cells in absence of CPT | AID 686978, 2013 | Potency, µM (series often up to 46.2 µM), inactives show at the top dose activity change, negative = growth inhibition, usual class: inhibitors | 420,000 tested, 15% active | DT40 Tdp1-/- hTDP1 cells, no CPT, ATP luminescence, 48 h; further: nearly all actives have a fitted effect of over 55% in size
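DT40 Tdp1-/-;hTDP1 cells, no CPT (DMSO vehicle only), 400 cells/well; compounds pin-transferred; ≥48 hr, 37 °C; CellTiter-Glo 30 min RT dark, luminescence read.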
Active calls of the source: *; u = inconclusive; x = no result shown; [ ] = dose if it differs, or a comment. The call rests on the fitted dose curve; in most records, active means well fitted curve in the direction sought with a large enough effect; inconclusive means small, poorly fitted or top-dose-only effect, or another doubt; inactive means no such curve, though single readings can be large; an effect the other way counts as inactive or inconclusive. On the % scale 0 is the no-effect control and ±100 the full control effect; potency means the concentration at half of the fitted maximal effect.

SMILES	ELG1 repair inh	ALOX12 inh	RORg inh	Gal4-VP16 FLuc	TDP1 cell CPT	TDP1 cell noCPT
CC(C)C[C@H]1CN([C@@H](Cc2ccc(O)cc2)CN2CCC[C@H]2CN2C(=O)C(=O)NC[C@@H]2Cc2ccccc2)C(=O)C(=O)N1CCc1ccccc1	x	-7%	x	x	10%	0%
CCc1cc(C(=O)N2CCCC(CNC(=O)c3ccc(-c4ccccc4)cc3)C2)no1 (configuration not stated)	u	-8%	2%	5%	u	16µM*
COc1cccc(N(CC(=O)Nc2ccc(C(N)=O)cc2)S(=O)(=O)c2ccccc2)c1	x	-9%	x	x	x	x
C[C@@H]1[C@H]2CCCC[C@H]2CN(C(=O)OC(C)(C)C)[C@@H]1c1cn(Cc2ccccc2)c2ccc(F)cc12	5%	2%	x	x	u	16µM*
O=C(NCCCN1CCCc2ccccc21)C1Cn2cccc2C(=O)N1Cc1cccnc1 (configuration not stated)	x	41%	x	x	x	x
Cc1noc(C)c1-c1ccc2ncnc(NCc3cccnc3)c2c1	x	u	-38%	-6%	9.2µM*	u
COc1cc(NC(=O)c2ccc(-c3c(C)noc3C)c3ccoc23)cc(OC)c1OC	x	4%	x	x	13µM*	8.2µM*
CCn1nccc1C(=O)N1CCC2(CC1)NCCc1c2[nH]c2ccccc12	x	55%	x	x	x	x
COc1ccccc1N1CN(Cc2ccccc2)CNC1=S	9%	u	2µM*	u	4%	-12%
Cc1nccc(N2CCC(COc3cnc4c(ccn4CC(N)=O)c3)CC2)n1	x	19%[176 µM]	x	x	x	x
COc1ccc(NC(=O)c2nc(-c3ccccc3)oc2C)c(OC)c1	x	23%	x	x	x	x
COc1ccc(CN2CCCCCC2)cc1OC	x	2µM*	x	x	-18%	-19%
C/C(CC(=O)N1CCN(C=O)CC1)=N\NC(=O)c1cc2ccccc2cc1O	1%	u	-28%	-19%	5%	-4%
CCOc1ccc(C(=O)Nc2ccc3oc(-c4ccc(C)cc4C)nc3c2)cc1Br	x	-2%	x	x	u	13µM*
NC(=O)N/N=C/c1cccc([N+](=O)[O-])c1	x	6%	x	x	x	x
O=C(NCc1ccc2c(c1)OCO2)c1cnc2c(c1)N([S+](=O)([O-])c1cccnc1)CCC2	x	-58%	x	x	x	x
Cc1ccc(-n2nc(C(=O)N(C)c3ccc(C)c(C)c3)c3c4ccccc4n(C)c3c2=O)cc1	x	-18%	x	x	16µM*	13µM*
CCCC1CCC(c2ccc(/C(N)=N/O)cc2)CC1 (configuration not stated)	-4%	79%	3%	-10%	u	15µM*
O=c1c2nc(-c3ccsc3)ccc2ncn1Cc1ccccc1	x	2%[176 µM]	x	x	x	x
Cc1ccccc1Oc1ccc2c(c1)[C@@H]1C[C@H](N(C)C(=O)Nc3cc(Cl)cc(Cl)c3)[C@H]([C@H](C)O)C(=O)N1CC2	x	2%	x	x	u	18µM*
Cc1ccc(NC(=O)CC(C)(C)CC(=O)O)cc1C	x	-1%	x	x	x	x
CO[C@H]1[C@H](NC(=O)c2noc3c2CCCC3)c2ccccc2C12CCNCC2	x	16%	x	x	x	x
CC1=Nc2ccc3ccccc3c2C1(C)C	16%	8%	7.9µM*	-23%	12%	-18%
COCc1c(C(=O)OCC(=O)NCC2CCCO2)sc2cccc(F)c12 (configuration not stated)	x	0%	x	x	x	x
CN(CC(=O)Nc1ccc(S(=O)(=O)N2CCCC2)cc1)CC(=O)Nc1cccc(F)c1	u	-8%	30%	-5%	18µM*	23µM*
SMILES	ELG1 repair inh	ALOX12 inh	RORg inh	Gal4-VP16 FLuc	TDP1 cell CPT	TDP1 cell noCPT
O=C(CCS(=O)(=O)Cc1ccccc1)Nc1nnc(C(F)(F)F)s1	-20%	6%	u	6%	u	u
COc1ccc(/C=N/NC(=O)c2cccnc2)cc1COc1ccc([N+](=O)[O-])c(C)c1	15µM*	178%	-41%	1%	3.7µM*	4.1µM*
N#CCCN(Cc1ccccc1)C(C(=O)NC1CCCCC1)C1CC1 (configuration not stated)	x	35%	x	x	16µM*	15µM*
CS(=O)(=O)c1ccccc1C(=O)Nc1ccc(-c2nc3ccccc3o2)cc1	u	6%	44%	-3%	u	23µM*
Nc1ccc2nc(-c3ccccc3)sc2c1	x	21%	8.9µM*	u	-19%	u
CCc1ccccc1NC(=O)CCS(=O)(=O)c1ccc2c(c1)CCN2C(=O)C1CC1	x	-21%	x	x	x	x
CCCn1c(=O)c2ccccc2n(CC(=O)N(C)c2cccc(Cl)c2)c1=O	x	-34%	x	x	x	x
Cc1cccc(-n2cnc3cc(C(=O)NCc4ccccc4Cl)ccc32)c1	x	-7%	x	x	16µM*	u
C[C@H](c1ccccc1)N1C[C@@H](COCc2ccccc2)Oc2cc(N3CCC[C@H]3CO)ccc2S1(=O)=O	x	u	x	x	u	18µM*
CCN1CCN(c2cc(C)c3cc(NC(=O)c4ccccc4F)ccc3n2)CC1	-23%	2%	13%	10%	u	u
Cc1ccc(-n2nc3c(=O)n(C(C)C(=O)NCc4ccccc4Cl)nc(C)c3c2C)cc1 (configuration not stated)	-27%	7%	20%	-24%	u	u
C/C(=N\Nc1ccc(C(=O)O)cc1)c1ccc2c(c1)Nc1ccccc1S2	u	u	13%	-2%	u	u
CNC(=O)NCC12CC3CC(CC(C3)C1)C2	8%	13%	-21%	-9%	-17%	-17%
O=C(Nc1cccc(C(F)(F)F)c1)N[C@H]1CO[C@H]2[C@@H]1OC[C@@H]2n1nnnc1Oc1ccc(-n2ccnc2)cc1	x	56%	x	x	x	x
COc1cccc(/C=N\n2c(C)nnc2C)c1OC	u	3%	-34%	-8%	-10%	-9%
COc1ccccc1NC(=S)NNC(=O)c1ccccc1Br	u	1%	u	2%	16µM*	13µM*
O=C(c1ccncc1)N1CCCC(c2noc(COc3ccccc3)n2)C1 (configuration not stated)	x	28%	x	x	x	x
COc1ccc(Cl)cc1NC(=O)CC1S/C(=N/N=C2CCCCCC2)NC1=O (configuration not stated)	u	u	3.5µM*	5µM*	u	u
CCn1c2ccccc2c2cc(C3C(C#N)=C(N)Oc4n[nH]c(COC)c43)ccc21 (configuration not stated)	u	-15%	u	u	u	26µM*
Cc1ccc2nc(SCC(=O)Nc3ccc4c(c3)CCC4)[nH]c2c1	-3%	-3%	u	11µM*	18µM*	u
O=CNc1cc(-c2ccc(C(=O)NC3CC3)cc2)cn2c(-c3ccc(F)cc3)cnc12	x	2%	x	x	23µM*	23µM*
CCc1c(C)nc2nncn2c1NCc1ccccc1	x	-7%	x	x	u	16µM*
